Results reported in PubChem BioAssay (Tox21).
Records with an inconclusive call do not appear. Activity calls are given as the source filed them. The call rests on the fitted dose curve; in most records, active means well fitted cell-killing curve with a large enough effect in the repeat runs; inconclusive means weak or mixed curves, or effect the other way; inactive means flat fitted curve, though single readings scatter.

Assay: qHTS assay to identify small molecule agonists of the constitutive androstane receptor (CAR) signaling pathway - cell viability counter screen (AID 1224836); further: nearly all actives have a fitted effect of over 45% in size
Details: HepG2-CYP2B6-hCAR viability, CellTiter-Fluor, 23 h, PK11195 added to every well; series mostly up to 92.4 µM
Text: U.S. Tox21 Program National Center for Advancing Translational Sciences [NCATS] NIH Chemical Genomics Center [NCGC] U.S. Environmental Protection Agency [EPA] National Institutes of Environmental Health Sciences [NIEHS] National Toxicology Program [NTP] U.S. Food and Drug Administration [FDA] Tox21 Assay Overview: The constitutive androstane receptor (CAR) is a nuclear receptor which regulates multiple drug metabolizing enzymes (DMEs) and transporters. Activating CAR will generally increase the transcription and subsequent translation of CYP2B6 and CYP3A4. These two DMEs represent about 50% of the drug metabolizing potential in the body. […] Recently, there have also been studies performed indicating CARs role in energy metabolism and cancer therapy. Therefore, inducing CARs activity could have a potential effect on diabetes and cancer. Identifying environmental toxins and compounds which modulate CAR, through the use of the Tox21 10K compound collection, will be an important step in determining the toxicity and potential therapeutic effects these factors will have on the human body. To differentiate true CAR agonists from cytotoxic substances, the assay is multiplexed with a cell viability assay.
Tox21 Assay Protocol Summary: A double-stable (hCAR and CYP2B6-2.2kb) transfected cell line, derived from human hepatoma (HepG2) cells, was utilized for the duration of the quantitative high-throughput screens. The HepG2-CYP2B6-hCAR cells were dispensed at 2500 cells/4 uL/well in 1536-well white solid bottom plates using a Multidrop Combi. After the assay plates were incubated at 37 C/5% CO2 for 4 hrs, 23 nL of compounds at 15 concentrations (from 5-48 columns) or positive control (from 1 to 4 columns) were transferred to the assay plates using a Pintool station. One uL of PK11195 (final concentration = 0.75 uM) was added, using a Flying Reagent Dispenser, inside each well. After a 23 hr incubation period at 37 C/5% CO2, 1 uL of CellTiter-Fluor reagent was added into each well of the assay plates using a Flying Reagent Dispenser. The fluorescence intensity in the plates was then measured using a ViewLux plate reader.
On the % scale 0 is the no-effect control and ±100 the full control effect.

Question: For `O=C(O)C1CCC1`, which outcome is on record?
Answer: Its outcome is “inactive”.

Question: For `CCCCCCCCCCCCCCC`, which outcome is on record?
Answer: The outcome was “inactive”.

Question: For `COC[C@H](c1ccc(C(F)(F)F)cc1)N1CCN(C2(C)CCN(C(=O)c3c(C)ncnc3C)CC2)C[C@H]1C`, which outcome is on record?
Answer: The outcome was “inactive”.

Question: Which outcome does the source give for `CCC(C)(C)C1CCC(OC)CC1` (stereo not given) here?
Answer: The outcome was “inactive”.

Question: With `Nc1cc(C(Cl)=C(Cl)Cl)c(S(N)(=O)=O)cc1S(N)(=O)=O` as the compound, how does the outcome read?
Answer: The outcome was “inactive”.

Question: Which outcome does the source give for `Oc1cc(O)c2c(c1)O[C@H](c1ccc(O)c(O)c1)[C@H](O)C2` here?
Answer: The outcome was “inactive”.

Question: With `NC(=O)c1c(Cl)cccc1Cl` as the compound, how does the outcome read?
Answer: Its outcome is “inactive”.

Question: Which outcome does the source give for `Cc1cc(C)cc(OCC2CNC(=O)O2)c1` (stereo not given) here?
Answer: The outcome was “inactive”.

Question: For `CC(=O)CCc1ccc(O)cc1`, which outcome is on record?
Answer: Its outcome is “inactive”.

Question: For `Cc1onc(-c2ccccc2)c1-c1ccc(S(N)(=O)=O)cc1`, which outcome is on record?
Answer: The outcome was “inactive”.

Question: Which outcome does the source give for `C=CCOCC(O)CS(=O)(=O)O` (stereo not given) here?
Answer: The outcome was “inactive”.

Question: For `COCCOC(=O)CC#N`, which outcome is on record?
Answer: The outcome was “inactive”.

Question: Which outcome does the source give for `CC(C)(O)C(=O)c1ccc(OCCO)cc1` here?
Answer: Its outcome is “inactive”.

Question: For `FC(F)(F)C(F)(F)C(F)(F)C(F)(F)C(F)(F)C(F)(F)C(F)(F)C(F)(F)C(F)(F)C(F)(F)F`, which viability change, negative = cytotoxic is on record?
Answer: Its viability change, negative = cytotoxic is 1.23% [at 8.39 µM] (inactive).

Question: Which outcome does the source give for `OCCCCCCO` here?
Answer: The outcome was “inactive”.

Question: Which outcome does the source give for `CO` here?
Answer: The outcome was “inactive”.

Question: For `Cc1ccc(Nc2ccc(O)c3c2C(=O)c2ccccc2C3=O)cc1`, which outcome is on record?
Answer: Its outcome is “inactive”.

Question: With `COC(C(=O)O)c1ccccc1` (stereo not given) as the compound, how does the outcome read?
Answer: The outcome was “inactive”.

Question: Which outcome does the source give for `C=CC(=O)N1CCOCC1` here?
Answer: Its outcome is “inactive”.

Question: With `CN(C)N=Nc1ccccc1` as the compound, how does the outcome read?
Answer: The outcome was “inactive”.

Question: With `O=[N+]([O-])c1ccc(CCO)cc1` as the compound, how does the outcome read?
Answer: Its outcome is “inactive”.

Question: Which outcome does the source give for `CCCCN(CCO)CCO` here?
Answer: The outcome was “inactive”.

Question: With `O=C(O)CCNC(=O)c1ccc(N=Nc2ccc(O)c(C(=O)O)c2)cc1` as the compound, how does the outcome read?
Answer: Its outcome is “inactive”.

Question: Which outcome does the source give for `CCCCCCCCCCCCCCCCCCOCC(O)CO` (stereo not given) here?
Answer: Its outcome is “inactive”.

Question: With `CNC(=O)c1c(I)c(NC(=O)CCCCC(=O)Nc2c(I)c(C(=O)O)c(I)c(C(=O)NC)c2I)c(I)c(C(=O)O)c1I` as the compound, how does the outcome read?
Answer: Its outcome is “inactive”.

Question: Which outcome does the source give for `CCCC(C)C(=O)O` (stereo not given) here?
Answer: Its outcome is “inactive”.

Question: With `COc1cc(C(=O)N2CCOCC2)cc(OC)c1OC` as the compound, how does the outcome read?
Answer: The outcome was “inactive”.

Question: With `Cn1cnc2c(=O)[nH]c(N)nc21` as the compound, how does the outcome read?
Answer: Its outcome is “inactive”.

Question: For `CCC(=O)Nc1cccc(N)c1`, which outcome is on record?
Answer: The outcome was “inactive”.

Question: For `c1ccc(SCCSc2ccccc2)cc1`, which outcome is on record?
Answer: Its outcome is “inactive”.

Question: Which outcome does the source give for `CC(C)COC(=O)C(C)C` here?
Answer: The outcome was “inactive”.

Question: For `C=CCOc1nc(OCC=C)nc(OCC=C)n1`, which outcome is on record?
Answer: Its outcome is “inactive”.

Question: For `C#CC(O)CCCCC` (stereo not given), which outcome is on record?
Answer: Its outcome is “inactive”.

Question: Which outcome does the source give for `O=C1CC2(CCCC2)CC(=O)N1` here?
Answer: Its outcome is “inactive”.

Question: For `C=C(C)C1CC=C(C)C(O)C1` (stereo not given), which outcome is on record?
Answer: The outcome was “inactive”.

Question: For `CC(=O)O[C@H](CC(=O)[O-])C[N+](C)(C)C`, which outcome is on record?
Answer: The outcome was “inactive”.

Question: With `COc1cc(O)cc(O)c1` as the compound, how does the outcome read?
Answer: The outcome was “inactive”.

Question: Which outcome does the source give for `CC(=O)c1ccc(C)cc1` here?
Answer: Its outcome is “inactive”.

Question: With `Cc1ccccc1Br` as the compound, how does the outcome read?
Answer: The outcome was “inactive”.

Question: With `CCn1cc(C(=O)O)c(=O)c2cc(F)c(N3CCN(C)CC3)cc21` as the compound, how does the viability change, negative = cytotoxic read?
Answer: The viability change, negative = cytotoxic was 2.39% [at 19 µM] (inactive).
